Screening results as filed in PubChem BioAssay.
12-LOX inh: Primary qHTS assay for inhibitors of human arachidonate 12S-lipoxygenase (ALOX12): Round 2; Polyunsaturated fatty acid lipoxygenase ALOX12 (Homo sapiens), P18054; purified 12hLO, xylenol orange hydroperoxide absorbance; Potency, µM (highest dose often 108 µM), inactives show at the top dose activity change, negative = inhibition, actives largely listed as inhibitors; 1.1% of 580,000 active; AID 1671190, 2021; active = well fitted inhibition curve with a large enough effect; inconclusive = small, poorly fitted or top-dose-only effect, or another doubt; inactive = no such curve, though single readings can be large or run the other way; note: potency is the fitted concentration of half-maximal effect; % is set by controls: 0 for no effect and ±100 for the full control effect
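Purified human 12hLO at 150 nM in 25 mM Hepes, 0.01% Triton X-100, pH 7.0, preincubated 15 min at room temperature with compound. Reaction started with 40 uM arachidonic acid, 30 min at room temperature. Hydroperoxide measured by Fe-xylenol orange, 573/405 nm absorbance ratio.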
BCR signal inh: qHTS Assay to Find Inhibitors of Chronic Active B-Cell Receptor Signaling | ABC-DLBCL IkBa-CBG/CBR reporter, luminescence ratio, 4 h | Potency, µM (top dose mostly 46.1 µM), for inactives: at the top dose activity change, negative = inhibition, actives largely listed as inhibitors | 0.05% of 340,000 active; active = well fitted inhibition curve with a large enough effect in the signal ratio, with a control signal flat, not every such curve was filed as active; inconclusive = small, poorly fitted or top-dose-only effect, or effect the other way, or a change in a side signal; the % refers to the signal ratio;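 note: potency is the fitted concentration of half-maximal effect; plate controls were basal doxycycline-induced cells for no effect and cells given 10 µM MG132 for full effect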
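Compounds up to 46 uM were incubated four hours with TMD8 cells whose green CBG68 luciferase is fused to IkappaBalpha; red CBR luminescence normalised the signal, and concentration-effect curves were fitted to fusion, red and ratio data.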
LDHA inh: qHTS assay for inhibitors of human lactate dehydrogenase | L-lactate dehydrogenase A chain (Homo sapiens), P00338 | purified LDHA, NADH/diaphorase-resazurin fluorescence; active compounds read low | activity change, % (values are at about 110 or 230 µM) | 0.15% of 480,000 active | AID 1347041, 2019; in the data active = activity change below about -30%; inconclusive = mostly about -25% to -30%;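 note: plate controls were DMSO wells for no effect and wells without enzyme for full effect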
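Human LDH5 (2 nM) was incubated with 0.06 mM NADH and 0.2 mM pyruvate for 5 min at room temperature in Tris pH 7.4. Remaining NADH was coupled through diaphorase/resazurin, and resorufin fluorescence was read at 0 and 20 min.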
KCNH2 3.1 block: qHTS for Inhibitors of KCHN2 3.1: Mutant qHTS; Potassium voltage-gated channel subfamily H member 2, brain isoform KCNH2 3.1 (human); U2OS KCNH2 3.1, thallium flux FluxOr; active compounds read low; activity change, % (tested at about 1.8 µM); 0.95% of 340,000 active;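 active = maximum activity change below -70%; inconclusive = maximum activity change from -70% to -50%; inactive = maximum activity change above -50%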;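 note: thallium influx rate constant from kinetic fluorescence after stimulation buffer; % is set by controls: 0 for no effect and ±100 for the full control effect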
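FluxOr-based Tl+ influx in U2OS cells transduced with KCNH2 3.1 virus; rate constants normalized to DMSO controls.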
hERG WT inh: qHTS for Inhibitors of KCHN2 3.1: Wildtype qHTS; Voltage-gated inwardly rectifying potassium channel KCNH2 (Homo sapiens), Q12809; U2OS, BacMam KCNH2, thallium flux FluxOr; active compounds read low; activity change, % at 1.84 µM; 0.37% of 340,000 active; AID 720551, 2013;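 active = maximum activity change below -70%; inconclusive = maximum activity change between -70% and -50%; inactive = maximum activity change above -50%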; note: % is set by controls: 0 for no effect and ±100 for the full control effect
Target sequence (Q12809 whole entry, looked up): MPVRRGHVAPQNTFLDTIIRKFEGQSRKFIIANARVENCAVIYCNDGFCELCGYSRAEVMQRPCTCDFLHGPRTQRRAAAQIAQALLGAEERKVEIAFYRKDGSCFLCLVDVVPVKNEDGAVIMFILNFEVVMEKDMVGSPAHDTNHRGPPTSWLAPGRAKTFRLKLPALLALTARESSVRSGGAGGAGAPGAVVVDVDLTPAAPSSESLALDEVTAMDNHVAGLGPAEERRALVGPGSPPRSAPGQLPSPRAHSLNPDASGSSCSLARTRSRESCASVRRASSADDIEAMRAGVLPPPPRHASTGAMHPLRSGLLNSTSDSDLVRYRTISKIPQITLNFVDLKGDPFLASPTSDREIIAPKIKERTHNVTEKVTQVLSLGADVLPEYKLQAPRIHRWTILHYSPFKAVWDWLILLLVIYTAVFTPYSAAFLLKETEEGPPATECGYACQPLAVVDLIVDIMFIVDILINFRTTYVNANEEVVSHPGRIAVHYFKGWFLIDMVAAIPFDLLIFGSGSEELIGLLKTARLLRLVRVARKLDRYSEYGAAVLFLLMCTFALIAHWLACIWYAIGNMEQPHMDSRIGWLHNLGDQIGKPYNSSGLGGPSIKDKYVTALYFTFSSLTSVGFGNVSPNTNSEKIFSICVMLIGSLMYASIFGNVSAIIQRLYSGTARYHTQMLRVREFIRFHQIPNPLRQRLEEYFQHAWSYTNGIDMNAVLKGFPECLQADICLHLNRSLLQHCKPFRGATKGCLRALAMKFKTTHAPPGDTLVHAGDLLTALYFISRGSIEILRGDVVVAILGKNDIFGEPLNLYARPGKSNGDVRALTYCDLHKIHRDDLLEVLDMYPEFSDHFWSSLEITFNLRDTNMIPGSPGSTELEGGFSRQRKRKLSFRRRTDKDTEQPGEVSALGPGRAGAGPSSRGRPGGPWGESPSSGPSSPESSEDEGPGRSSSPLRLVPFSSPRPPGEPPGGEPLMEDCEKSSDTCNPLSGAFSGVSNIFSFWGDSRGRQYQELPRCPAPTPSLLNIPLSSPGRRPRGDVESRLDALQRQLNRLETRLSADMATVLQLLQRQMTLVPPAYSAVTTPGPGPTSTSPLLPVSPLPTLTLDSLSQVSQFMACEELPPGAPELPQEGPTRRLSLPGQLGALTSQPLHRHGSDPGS
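U2OS cells were transduced with wild-type KCNH2 virus (2.03 x 10^8 / mL) for 4 h at room temperature, then cultured overnight at 37 C. Thallium flux was read with FluxOr dye. Rate constants were normalized to DMSO controls.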
ClpP mod: qHTS Assay for Activators of ClpP. purified B. subtilis ClpP, FRET peptide cleavage, 20 min. Potency, µM (titrated, usually from 57.5 µM), without a hit: top-dose activity change, negative = active. 1.9% of 340,000 active. AID 651965, 2013; active = well fitted falling curve with a large enough effect; inconclusive = small, poorly fitted or top-dose-only effect; inactive = no such curve, though single readings can be large or run the other way; note: potency is the fitted concentration of half-maximal effect; the source files actives as falling curves though it sought activators and does not explain the sign; nearly all actives have a fitted effect of over 65% in size
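ClpP 10 microg/mL final, pH 8 Tris/KCl buffer with BSA, glycerol, Tween-20; compound pinned in; FRET-FV substrate; RT 20 min; Ex320/Em430; ΔFRET vs ADEP 5.8 microM, DMSO, no enzyme.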
An asterisk follows results filed as active; ? = inconclusive; · = not tested or not shown; [ ] = dose if it differs, or a comment. This is a sample that favours compounds with a hit; in the whole collection about 3% have one here.

SMILES	12-LOX inh	BCR signal inh	LDHA inh	KCNH2 3.1 block	hERG WT inh	ClpP mod
CCN(CC)CCN1C(=O)c2ccccc2NC1c1ccc(C)cc1 (stereo not given)	13%	2%	-5	-17	46	32µM*
COc1cc(C(=O)NC2CCCc3c2[nH]c2ccccc32)cc(OC)c1OC (stereo not given)	35µM*	·	·	·	·	·
Cc1nc(C)c(-c2ccc(SCc3ccc(Cl)cc3)nn2)s1	7%	?	1	3	2	-1%
CCN(CC)Cc1c(C(=O)N/N=C/c2cccnc2)nnn1-c1nonc1N	0%	-1%	-2	23	-4	·
CCOc1ccc(C(N)=O)cc1OC	-48%	0%	-4	-2	9	28µM*
CCOc1cccc(OCCOCCNC(C)(C)C)c1	?	1%	-32*	17	-2	?
S=C(NCCCCc1ccccc1)Nc1cccc(Cl)c1Cl	25µM*	·	-2	·	·	·
COc1ccc(OC)c2c(C)cc(N3CCN(C(=O)c4ccc(F)cc4)CC3)nc12	-23%	·	5	-7	6	20µM*
COC(=O)CNC(=O)C12CC3CC(CC(C3)C1)C2	-2%	·	-8	·	·	·
Cc1cccn2c(=O)c3cc(C#N)c(=NC(=O)c4ccncc4)n(CCCOC(C)C)c3nc12	?	6%	0	18	-5	7%
CC1(C)CC(N2CCCCC2)=CC(=NCCCN2CCOCC2)C1	22µM*	·	7	·	·	·
Cc1sc2ncnc(N3CCN(c4ccccc4)CC3)c2c1-c1ccc(F)cc1	-13%	·	2	·	·	·
Cc1ccc(-c2csc(NC(=O)c3ccc4c(=O)n5c(nc4c3)CCCCC5)n2)cc1	-17%	?	2	-10	-77*	-8%
CCOc1cc(C2Nc3ccccc3C(=O)N2c2ccccc2)c(Br)cc1OCC(=O)O (stereo not given)	-4%	0%	-10	16	0	?
N#Cc1c(-c2ccco2)nc(SCC(=O)Nc2cccc(Cl)c2)[nH]c1=O	22µM*	14%	-12	-15	-23	-2%
COc1cccc(NC(=O)c2cc3c(=O)n4ccccc4nc3n(CC(C)C)c2=N)c1	1%	7%	-3	-93*	-74*	-5%
Cc1ccc(-n2nc3c(c2NC(=O)CC(C)C)CS(=O)C3)cc1 (stereo not given)	40µM*	1%	-1	1	-13	2%
CCCCn1cc(S(=O)(=O)c2ccc(Cl)cc2)c(=O)c2cc(F)c(N3CCCC(C)C3)cc21 (stereo not given)	-20%	·	-2	·	·	-15%
Cn1c(CCN2CCOCC2)nc2cc(NS(=O)(=O)c3ccccc3)ccc21	3%	0%	-6	-3	23	·
CCC1CCCCN1CCCn1c(=S)[nH]c2ccccc2c1=O (stereo not given)	-7%	-2%	-3	-8	7	20µM*
COc1cccc(C(=O)C2CCCN(Cc3cccc(OCCO)c3)C2)c1 (stereo not given)	-5%	-4%	-6	11	3	·
Cc1ccc(NS(=O)(=O)c2ccc(N3CC(C(=O)O)CC3=O)cc2)cc1F (stereo not given)	?	·	4	·	·	·
N#C/C(=C/c1cccc(OC(F)F)c1)c1ccccn1	?	·	6	·	·	·
COc1ccc(NC(=O)CNC(c2ccccc2)c2ccccc2)cc1Cl	-3%	8%	-2	8	-7	·
Cc1cc(C)cc(N(CC(=O)Nc2ccccc2-c2ccccc2)S(=O)(=O)c2ccccc2)c1	-8%	-8%	-8	-7	10	-2%
SMILES	12-LOX inh	BCR signal inh	LDHA inh	KCNH2 3.1 block	hERG WT inh	ClpP mod
COCCn1ncc(N2CCC(C(=O)N3CCC(C(N)=O)(N4CCCCC4)CC3)C2)cc1=O (stereo not given)	22%	·	·	·	·	·
CC(Oc1ccc(Cl)cc1)C(=O)NNC(=S)NC(=O)c1ccco1 (stereo not given)	45µM*	?	-12	8	-15	-2%
CSC1=N/C(=C\c2ccco2)C(=O)S1	?	·	10	·	·	·
O=C(c1ccc2nc3ccccc3c(=O)n2c1)N1CCN(Cc2ccc3c(c2)OCO3)CC1	12%	2%	2	4	0	20µM*
FC(F)(F)c1nc2nncn2c2c1CCCCC2	-4%	6%	-6	11	14	32µM*
O=c1cc(C(F)(F)F)[nH]c(=S)[nH]1	0.79µM*	·	15	·	·	·
COC(=O)[C@@]1(C)[C@H]2C(=O)N(Cc3ccccc3)C(=O)[C@H]2[C@H]2CN=C(SC)N21	-15%	4%	-8	-1	-3	-14%
CCOc1ccc2nc(NC(=O)CN3CCC(n4nnc5cc(C(F)(F)F)ccc54)CC3)sc2c1	-19%	7%	-7	-79*	-2	-6%
O=C(Nc1ccccc1Oc1cccnc1)C1CCCN(C/C=C/c2ccccc2)C1 (stereo not given)	22%	-3%	-12	-85*	-19	-3%
O=C(O)c1ccc(CSc2nnc(-c3ccc(Cl)cc3)o2)cc1	-11%	0%	0	0	-5	0%
CCOC(=O)C1CCCCN1Cc1cccc(OCc2ccccc2)c1 (stereo not given)	23%	0%	-7	1	-3	0%
CCC(C)(C)C(=O)Nc1cc([N+](=O)[O-])ccc1F	-32%	-22%	-4	-176*	-250*	-17%
O=C(CSc1ccc2c(c1)OCCCO2)Nc1cccc2ccccc12	16µM*	·	-16	·	·	·
O=C(c1ccc(F)cc1)N1CCC2(CC1)NC(=O)N(c1ccccc1Cl)N2	1.3µM*	·	·	·	·	·
O=C(COC(=O)c1cccs1)Nc1nc(-c2ccccc2)cs1	-22%	11%	-3	0	0	32µM*
Cc1cc2cc(CN(Cc3cccs3)S(=O)(=O)c3ccc4c(c3)OCCO4)c(=O)[nH]c2cc1C	-7%	7%	-4	9	0	-12%
CCCN(CCC)CC(C)(C)NS(=O)(=O)c1ccc(Cl)cc1	?	7%	-15	-140*	0	·
COc1ccc(/C=C2/C(=O)ON=C2C)cc1Br	?	?	7	3	26	0%
COc1ccc(-c2ccnc(SCC(=O)c3ccc(OC)c(OC)c3)n2)cc1	2%	3%	-7	-106*	-12	-7%
Cc1noc(CN(C)CC2COc3ccccc3O2)n1 (stereo not given)	18%	·	2	·	·	·
Cc1ccc(SC(C)C(=O)Nc2ccc(C)cc2C)cc1 (stereo not given)	-25%	·	12	·	·	·
